This is a sample that favours compounds with a hit; in the whole collection about 5.9% have one here.
HSF1 inh = HSF1 inhibition; NIH3T3-HGL HSE-luciferase, MG132-induced, luminescence 8 h; stronger effect = lower value; activity change, negative = inhibition, % at 7.5 µM (by protocol); 300,000 tested, 0.77% active;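 active = more than half of replicate wells show activity change below -50%, luminescence cut by over half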;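 also: luciferase reports HSF-1 transcriptional activity via heat shock element; 0% = median of DMSO wells and -100% = zero luminescence signal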
HSP90 refold inh = inhibitors of HSP90 luciferase refolding in rabbit reticulocyte lysate; inhibition, % at 5.6 µM; 290,000 tested, 0.91% active; luciferase refolding luminescence, 3 h; AID 1789;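 active = inhibition above the screen-wide mean plus 3 SD, computed separately per campaign, cut at about 16% in these data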;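 also: 0% = DMSO wells and 100% = 60 µM geldanamycin wells; inhibitors lower the luminescence because luciferase stays unfolded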
GAA850 FXN act = increases GAA850 frataxin promoter reporter activity; 360,000 tested, 0.56% active; HEK293 lucGAA850 FXN promoter luciferase reporter, 24 h; percent of 10 µM SAHA response; activation, % at 6 µM; AID 540364;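 active = activation above the average of all compounds screened plus 3 SD, cutoff fixed separately per campaign, cut at about 7.5% in these data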;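 also: 0% = DMSO wells and 100% = 10 µM SAHA wells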
AHR activator = activates the human aryl hydrocarbon receptor | AHR-responsive luciferase reporter cells, luminescence | activation, % at 5 µM | 320,000 tested, 2.5% active; in the data active = activation above about 47%;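 also: 0% = vehicle wells and 100% = reference agonist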
HSF-1 act = increases HSF-1 driven luciferase reporter signal; activation, % at 9 µM; NIH3T3-HGL HSF-1 luciferase reporter, MG132, 8 h; 100% = twice DMSO control signal; 300,000 tested, 1.7% active; AID 504408;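 active = mean replicate activation of at least 50% with a set share of replicates each reaching 50%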;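 also: 0% = median of the neutral control wells and 100% = twice that signal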
NR0B1 inh = inhibits human nuclear receptor DAX1; P51843; HEK293 Gal4-DAX1 luciferase reporter, luminescence; inhibition, % at 6.75 µM; 340,000 tested, 0.99% active;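 active = inhibition above the mean over all tested compounds plus 3 SD, cut at about 4.2% in these data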;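 also: 0% = DAX1-transfected cells with DMSO and 100% = empty-vector control cells with DMSO; inhibition shows as a rise in luminescence from relieved DAX1 repression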
Target sequence (P51843 207-470 limits assumed): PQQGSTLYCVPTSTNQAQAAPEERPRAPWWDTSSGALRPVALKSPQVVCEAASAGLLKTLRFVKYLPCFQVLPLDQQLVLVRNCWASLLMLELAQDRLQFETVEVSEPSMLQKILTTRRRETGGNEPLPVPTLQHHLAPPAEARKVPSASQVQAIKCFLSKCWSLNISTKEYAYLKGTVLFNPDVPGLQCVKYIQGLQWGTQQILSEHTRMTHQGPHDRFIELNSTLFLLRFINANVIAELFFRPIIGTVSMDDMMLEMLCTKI
Starred values were filed as active, the others as inactive; ? = inconclusive; nt = not tested or not shown.

SMILES | HSF1 inh | HSP90 refold inh | GAA850 FXN act | AHR activator | HSF-1 act | NR0B1 inh
C/C(=N\O)c1ccc2c3c([nH]c2c1)CCCC3 | 60.7 | -2.0 | -0.3 | 8.6 | 93.0* | 1.2
COCCNC(=O)C1CC(=O)N(C2CCCCC2)C1 (stereo unspecified) | 15.0 | 0.4 | -1.3 | 3.2 | 55.4* | 0.5
O=[N+]([O-])c1ccc(Sc2cccc[n+]2[O-])c2nonc12 | -8.5 | 23.7* | -12.7 | nt | nt | -5.1
COc1cc(OC)nc(C(NC(=O)C2CCN(Cc3ccc(Oc4ccccc4)cc3)CC2)c2ccccc2C)n1 (stereo unspecified) | nt | nt | -1.3 | nt | nt | nt
C/C(=N\NC(=O)c1cccs1)c1c(O)cc(C)oc1=O | 23.2 | -0.2 | 2.6 | 16.1 | 49.0 | 4.7*
COc1ccc(S(=O)(=O)NC2CCCCC2)cc1F | -5.2 | -1.2 | -1.1 | nt | -12.4 | -0.3
COc1ccc(N(CC(=O)Nc2cccc(C)c2)S(=O)(=O)c2c(C)noc2C)cc1 | -69.4* | 0.6 | -2.4 | 9.7 | -74.5 | 1.3
C/C(=N\NC(=O)COc1ccccc1[N+](=O)[O-])c1cccs1 | 4.6 | -2.9 | 4.9 | 57.4* | 39.7 | -0.2
CCOC(=O)Cn1nc(C)cc1NC(=O)c1cccnc1 | 6.8 | 1.3 | 2.3 | 4.2 | 25.5 | -1.1
O=C(/C=C/c1c(Cl)nc2ccccn12)N1CCCCC1 | 1.2 | 1.2 | 6.5 | 59.0* | 26.8 | -0.4
CCOC(=O)C1CCN(C(=O)c2cc3cc(Cl)ccc3[nH]2)CC1 | -3.9 | -1.2 | 0.7 | 24.9 | 16.9 | 0.6
Cc1ccsc1C(=O)N1CCCCCC1(C)C(=O)NCC(C)C (stereo unspecified) | nt | nt | -1.3 | nt | nt | nt
COc1ccc(CN2C(=NC(=O)CCC3CCCC3)SC3CS(=O)(=O)CC32)cc1 (stereo unspecified) | -70.8* | 0.0 | 0.6 | 2.5 | -77.7 | -0.2
CC1CCN(C(=O)c2ccc(-c3ccccc3Cl)o2)CC1 | 38.0 | nt | 6.6 | 17.7 | 56.2* | 2.5
O=[N+]([O-])c1ccc(O)c2ncccc12 | -54.8* | 2.7 | -4.3 | 3.4 | -61.4 | -2.3
CCC(=O)Nc1c(S(=O)(=O)c2ccccc2)c2nc3ccccc3nc2n1C(C)c1ccccc1 (stereo unspecified) | 41.1 | -2.3 | -1.4 | 2.2 | 82.8* | 1.5
Cc1c(CC(=O)NCCCC(=O)O)c(=O)oc2c(C)c3oc4c(c3cc12)CCCC4 | 1.8 | -2.4 | 1.1 | 1.6 | -7.7 | 4.9*
CCN(C(=O)CSc1nc2cc(C(=O)O)ccc2c(=O)n1-c1ccccc1F)C1CCS(=O)(=O)C1 (stereo unspecified) | nt | nt | 0.2 | nt | nt | 0.2
COc1cccc(-c2cc(C(=O)Nc3cccnc3)no2)c1 | 33.0 | 11.4 | -0.4 | 11.9 | 77.6* | -0.4
CC(C)(C)c1cc(NC(=O)CCSc2nnc3ccccn23)cc(C(C)(C)C)c1 | 17.4 | -1.3 | 1.0 | -0.7 | 54.3* | 1.6
COc1cccc(OCc2cc(C(=O)N(C)CCOc3ccc(C)cc3)no2)c1 | 34.2 | 8.7 | 4.9 | 10.1 | 57.1* | 0.9
Cc1ccc(S(=O)(=O)c2nnn3c2nc(N2CCN(c4ccccn4)CC2)c2ccccc23)cc1C | 7.9 | -3.0 | 0.8 | -4.5 | 18.8 | -0.2
Cc1ccc(-c2n[nH]c(=S)n2/N=C/c2cccs2)cc1 | 1.5 | 5.2 | 0.9 | 55.0* | 14.6 | -1.0
COc1ccc(CNC(=O)c2ccc3c(c2)N(C)CCS3)cc1 | 15.1 | -4.5 | -0.7 | 37.0 | 12.4 | 1.4
CCCc1cc(=O)oc2c3c(cc(OCC(=O)N[C@@H](C)C(=O)O)c12)OC(C)(C)CC3 | 17.6 | 1.6 | 1.6 | 3.5 | 66.7* | 1.5
SMILES | HSF1 inh | HSP90 refold inh | GAA850 FXN act | AHR activator | HSF-1 act | NR0B1 inh
CC1(C(=O)NCCc2ccccc2)Cc2c(-c3cccc(C(N)=O)c3)ccnc2O1 (stereo unspecified) | nt | nt | -5.9 | nt | nt | nt
CN1C(C(=O)Nc2ccc(OC(F)(F)F)cc2)=CC(c2cccs2)=NS1(=O)=O | -74.2* | -2.7 | -1.5 | 3.3 | -80.4 | -0.3
C=CCOCCN(CCOCC=C)C1=NS(=O)(=O)c2ccccc21 | -91.8* | -3.2 | 1.2 | 7.5 | -93.7 | 0.0
O=C1c2ccc3c4c(ccc(c24)C(=O)N1NC(=O)C(F)(F)F)CC3 | -11.2 | -0.7 | -0.9 | 1.4 | -3.9 | 1.0
CC[C@@H](C)[C@H](NC(=O)OC(C)(C)C)c1nnc(S(=O)(=O)Cc2cc(C)ccc2C)o1 | -66.4* | 0.8 | -3.0 | 8.3 | -65.2 | -0.5
Cc1cc(S(=O)(=O)N2CCN=C2c2ccccc2)c(C)cc1Cl | -62.6* | 0.8 | -0.6 | 1.2 | -71.5 | -1.4
COc1cccc(NC(=O)c2c(C)nn(-c3ccccc3)c2Cl)c1 | 16.2 | -2.3 | 0.8 | nt | 28.9 | 0.3
CC1CCCC(NC(=O)Cn2c(Cl)nc3c2c(=O)n(C)c(=O)n3C)C1C (stereo unspecified) | nt | nt | 0.5 | -1.2 | nt | 0.1
C(=N\Nc1nc2ccccc2s1)/c1cccs1 | 14.7 | -0.8 | 4.3 | 76.2* | ? | 2.7
COc1ccc(CCNC(=O)C2CCCN2C(=O)Nc2ccc(Cl)cc2)cc1OC (stereo unspecified) | -0.6 | -4.6 | 0.0 | 0.2 | -3.8 | 2.9
CC(=O)Nc1ccc(S(=O)(=O)Nc2nc3ccccc3nc2N2CCc3ccccc3C2)cc1 | 17.9 | -0.2 | 2.7 | 53.6* | 32.4 | 0.9
CCc1noc(C)c1C(=O)Nc1nc2ccc(F)cc2s1 | 12.2 | nt | 5.8 | 52.0* | 10.0 | 0.8
C=CCNc1nc2c(c(=O)[nH]c(=O)n2C)n1CC(O)COc1ccc2ccccc2c1 (stereo unspecified) | -2.5 | 1.6 | 1.9 | nt | 9.7 | -1.6
CCc1nc2ccc(C(=O)N(C)CCCN(C)C)cn2c1N(C)Cc1cc2ccccc2s1 | nt | nt | 0.3 | nt | nt | nt
O=C(N/N=C/c1cc(O)ccc1[N+](=O)[O-])c1ccc2c(c1)OCCO2 | 12.3 | 2.7 | 4.8 | 7.3 | 21.2 | 0.4
O=C(Oc1ccc(/C=N/Nc2ccccc2)cc1)c1ccccc1 | 11.1 | -6.3 | 0.8 | 24.4 | 20.1 | -0.2
COc1cc2ccccc2cc1C(=O)Nc1ccc(O)cc1 | 3.1 | -4.1 | 6.7 | 40.9 | 10.4 | 4.4*
CCOc1ccc(NCc2nnc(SCc3ccc(Cl)cc3)n2-c2ccccc2)cc1 | -2.2 | 4.2 | -2.6 | 0.8 | -3.7 | 0.2
Cc1nc2ccccc2c(=O)n1NC(=O)c1ccco1 | nt | -3.8 | 1.1 | 1.1 | nt | 0.6
Nc1ncncc1-c1ccccc1Cl | nt | nt | 3.2 | nt | nt | 1.4
COc1ccc(CC(N)c2csc(NC(=O)c3cc(C(C)(C)C)nn3Cc3ccccc3)n2)cc1 (stereo unspecified) | nt | nt | 0.4 | nt | nt | nt
O=C1OC(CO)CN1Cc1ccccc1 (stereo unspecified) | 7.5 | -1.0 | 0.4 | -0.1 | 25.6 | 0.7
CC12CCC(=O)N1C(C(=O)NCCc1ccc(S(N)(=O)=O)cc1)CS2 (stereo unspecified) | -6.5 | -3.5 | 3.5 | -6.8 | 3.9 | 0.0
O=C1C2CCCN2c2ccc(S(=O)(=O)N3CCOCC3)cc2N1Cc1cccc(C(F)(F)F)c1 (stereo unspecified) | -85.3* | -1.2 | nt | 4.2 | -88.1 | nt
CC(C)(C)n1[nH]c2c3c(ccc2c1=O)C(=O)c1ccccc1C3=O | -2.2 | 16.8* | -3.4 | 50.3* | -2.0 | 0.9
O=C(COc1cccc(Br)c1)NN=C1c2ccccc2-c2ccccc21 | -0.5 | -0.5 | 2.5 | 19.4 | 15.7 | -0.6
Cc1nc2ccc(Br)cc2c2c1CC(CO)O2 (stereo unspecified) | -2.6 | -4.8 | 0.8 | 13.6 | 5.4 | 5.4*
